The whole screen tested about 1,200 compounds, of which about 60 (5%) were called active. Not shown: some 1% with an inconclusive outcome.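 Rule for the calls: active = Decreasing signal and fitted IC50 at most twice the top valid tested dose; inconclusive = Bad fit or a level curve showing 30 to 70% inhibition; inactive = the rest.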 Only a sample is shown. Entries that show only a call come without a potency. Potency and affinity values are given separately.

The target of this experiment is NAD-dependent protein deacylase sirtuin-5, mitochondrial (Homo sapiens) (UniProt Q9NXA8). Description: sirtuin-5 deacylation blockers, concentration series – biochemical, fluorescence imaging, cherry-pick, set 5, dose response (AID 720591). The note with it: Purified SirT5, succinyl-peptide AMC, trypsin-coupled fluorescence; series mostly up to 15 µM.
Sequence of NAD-dependent protein deacylase sirtuin-5, mitochondrial (Homo sapiens) (Q9NXA8 whole entry, looked up): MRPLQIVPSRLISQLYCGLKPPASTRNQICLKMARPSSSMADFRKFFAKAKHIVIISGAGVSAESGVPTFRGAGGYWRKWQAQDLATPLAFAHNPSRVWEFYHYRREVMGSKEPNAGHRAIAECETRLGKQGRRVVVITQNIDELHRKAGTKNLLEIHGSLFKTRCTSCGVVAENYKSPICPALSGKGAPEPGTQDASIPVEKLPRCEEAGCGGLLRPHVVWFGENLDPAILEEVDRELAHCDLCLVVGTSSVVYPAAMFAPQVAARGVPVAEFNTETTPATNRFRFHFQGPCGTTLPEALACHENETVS
Take `Cc1ccc(CNC(=O)C2CCCN(S(=O)(=O)N3CC(C)CC(C)C3)C2)cc1` (configuration not stated): the result was inactive.

As for `O=C(COc1ccccc1)Nc1ncn[nH]1`, the compound was classed as inactive.

For the compound `COc1cc(C)c(CN2CCN(CC(=O)Nc3ccccc3C(=O)NC3CC3)CC2)cc1OC`, the call was inactive.

`O=C1CCC(C(=O)N2CCCCCC2)CN1Cc1cccc(C(F)(F)F)c1` (configuration not stated): the compound was classed as inactive.

For the compound `CCOC(=O)c1c(C)[nH]c(C)c1C(=O)COC(=O)c1cccc(C)c1O`, the compound was classed as inactive.

In the case of `CCOC(=O)c1c(C)[nH]c(C)c1C(=O)COC(=O)c1cc2ccccc2cc1O`, the result was inactive.

As to `CCOc1ccc(CCNC(=O)Cn2nc(C)c3c(C)n(-c4ccccc4)nc3c2=O)cc1`, the call was inactive.

As to `CC1=C(C(=O)N2CCOCC2)CC(CC(=O)NCC2CCCCC2)C(=O)N1CCC1=CCCCC1` (configuration not stated), the compound was classed as inactive.

On to `COC(=O)[C@]12CCCCC=C1N(Cc1cccc3ccccc13)C(=O)[C@H](CC(=O)NCC1CCCCC1)C2`, for which the result was inactive.

For the compound `NC(=O)c1ccc(NC(=O)CCCc2nc(-c3ccccc3Cl)no2)cc1`, the compound was classed as inactive.

As to `Cc1ccc2c(c1)CO[C@@]21O[C@H](CCO)C[C@H](O)[C@H]1O`, the outcome was inactive.

As to `Cc1ccc(NC(=O)C2CCN(C(=O)c3ccco3)CC2)cc1`, the compound was classed as inactive.

Take `Cc1cccc(NC(=O)C2CCN(C(=O)c3ccco3)CC2)c1C`: the compound was classed as inactive.

As for `CC(C)CCN1CCN(Cc2cnc(N3CCCC3)s2)CC1CCO` (configuration not stated), the call was inactive.

Consider `O=C(Cc1cccs1)N1CCN(S(=O)(=O)c2ccc(Cl)c(C(F)(F)F)c2)CC1`, for which the call was inactive.

With `C/C(N)=C(/C#N)C(=O)CSc1nnc(Nc2ccccc2)s1`, the outcome was inactive.

Turning to `CCSc1nnc(NC(=O)Cc2ccc(OC)cc2)s1`, the call was inactive.

For the compound `Cc1ccc(OCCSc2nc3ccccc3n2CCC(=O)O)cc1`, the call was inactive.

Turning to `CCc1ccc(S(=O)(=O)c2ccc(-n3nc(C)cc3N)cc2)cc1`, the compound was classed as inactive.

On to `c1ccc(CCn2nnc3ccccc32)cc1`, for which the compound was classed as inactive.

As for `CCOC(=O)c1c(-c2ccc(C)cc2)csc1NC(=O)CCN1CC(C)OC(C)C1` (configuration not stated), the compound was called inactive.

Take `CC1C(=O)N2CCCc3cc(S(=O)(=O)N4CCCCC4)cc1c32` (configuration not stated): the outcome was inactive.

Take `CCCNC(=O)CC1C(=O)N(Cc2ccccc2)C(C)c2nc3ccccc3n21` (configuration not stated): the compound was classed as inactive.

With `CCCCNC(=O)CC1C(=O)N(Cc2ccccc2)C(C)c2nc3ccccc3n21` (configuration not stated), the compound was called inactive.

Consider `CCCCCCN1CCN(C2CN(C3CCCCC3)S(=O)(=O)C2)CC1` (configuration not stated), for which the call was inactive.

For `CCN(c1ccccc1)S(=O)(=O)c1nnc(NC(=O)C(C)(C)C)s1`, the compound was called inactive.

In the case of `COc1ccc(C(CNC(=O)c2cccc(S(=O)(=O)N3CCCCC3)c2)N2CCCC2)cc1` (configuration not stated), the call was inactive.

The values above are taken from PubChem BioAssay AID720591 (Broad Institute, 2013).
